Screens deposited in PubChem BioAssay by several laboratories.
Only some compounds are listed: those with a hit (about 4.3% of all), similar ones and a draw of the others.
PfHsp40 rescue = compounds rescuing yeast from Plasmodium falciparum HSP40 toxicity | S. cerevisiae expressing PfHsp40, growth rescue, ATP luminescence | growth rescue, % at 12.5 µM | hit rate 0.68% among 340,000; in the data active means growth rescue above about 28%, passing the limit was not always enough; inconclusive means no clear call, values can overlap the other calls;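 further: yeast W303a lacking pdr1 and pdr3 grown in galactose medium; growth measured after three days at 30 °C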
BoNT F protease = inhibitors of Botulinum neurotoxin F light chain protease. AID 588497. inhibition, % at 10 µM. Multiplex microsphere protease cleavage assay, flow cytometry. hit rate 0.22% among 360,000; in the data active means inhibition above about 35%, passing the limit was not always enough; inconclusive means no clear call, values can overlap the other calls; further: plate controls were buffer without enzyme for full effect and enzyme alone for no effect
Autofluor counter = compound fluorescence in toxin protease inhibitor counterscreen; compound autofluorescence counterscreen, microsphere flow cytometry; hits give high values; fluorescence intensity (concentration not given with the values); hit rate 3.1% among 360,000; AID 624483; in the data active means fluorescence intensity above about 16000; inconclusive means no clear call, values can overlap the other calls
BoNT-A LC inh2 = inhibitors of Botulinum neurotoxin A light chain protease; hit rate 0.17% among 360,000; inhibition, % at 10 µM; multiplex microsphere protease substrate cleavage, flow cytometry; further: plate controls were buffer without enzyme for full effect and enzyme alone for no effect
MazEF act = increases E. coli MazEF RNase cleavage of RNA; activation, % at 20 µM; P0AE70; hit rate 0.32% among 350,000; FAM/BHQ RNA-DNA oligo cleavage fluorescence, 5 h; AID 504720; in the data active means activation above about 50%
Target sequence (P0AE70 whole entry, looked up): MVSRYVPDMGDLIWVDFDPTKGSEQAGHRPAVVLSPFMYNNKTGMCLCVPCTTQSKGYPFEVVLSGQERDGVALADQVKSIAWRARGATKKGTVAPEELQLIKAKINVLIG
Anthrax LF inh2 = anthrax lethal factor protease inhibition. multiplex microsphere protease cleavage assay, LF. inhibition, % at 10 µM. hit rate 0.12% among 360,000. AID 588501; further: plate controls were buffer without enzyme for full effect and enzyme alone for no effect
The depositor's hits bear a star. Unless noted, no stated cut-off is given here; in the data, active means inhibition above about 30%; inconclusive means no clear call, values can overlap the other calls; inactive means below that.

For CC(=O)c1ccc(OCCCCOc2ccc(C(C)=O)cc2)cc1 the results were PfHsp40 rescue -0.3, BoNT F protease inconclusive, Autofluor counter 3781, BoNT-A LC inh2 3.2, MazEF act -3.3 and Anthrax LF inh2 19.1.
CCOc1ccccc1NC(=O)COC(=O)CN1C(=O)NC(C)(C)C1=O was read as PfHsp40 rescue -2.0, BoNT F protease 5.7, Autofluor counter 4570, BoNT-A LC inh2 4.5, MazEF act -6.5 and Anthrax LF inh2 1.0.
For CCOC(=O)/C(=C\C=C1/Sc2cc(OCC)c(OCC)cc2N1CC)C(C)=O the results were PfHsp40 rescue -0.4, BoNT F protease 48.9*, Autofluor counter 33036*, BoNT-A LC inh2 19.0, MazEF act 272.0* and Anthrax LF inh2 20.8.
Screening O=C(c1ccc(Br)o1)N(Cc1ccccc1)c1ccccn1 returned PfHsp40 rescue 1.0, BoNT F protease 5.8, Autofluor counter 19550*, BoNT-A LC inh2 inconclusive, MazEF act 6.1 and Anthrax LF inh2 -0.8.
`CCn1c(Cc2ccccc2)nnc1SCC(=O)Nc1cc(C)on1` gave PfHsp40 rescue 0.5, BoNT F protease 2.9, Autofluor counter 21460*, BoNT-A LC inh2 3.4, MazEF act 2.5 and Anthrax LF inh2 -4.1.
For COC(=O)Cn1cc(S(=O)(=O)NCc2ccc(C)cc2)c2cc([N+](=O)[O-])ccc21 the results were PfHsp40 rescue 0.0, BoNT F protease 23.5, Autofluor counter 2975, BoNT-A LC inh2 -1.2, MazEF act -5.9 and Anthrax LF inh2 -10.5.
For Cc1ccc(C)n1-c1ccc(N2CCOCC2)nc1 the results were PfHsp40 rescue 0.2, BoNT F protease -9.5, Autofluor counter 22547*, BoNT-A LC inh2 -0.3, MazEF act -2.0 and Anthrax LF inh2 -3.9.
Screening CC(C)COC(=O)CCn1[nH]c(=O)c2ccccc2c1=O returned PfHsp40 rescue -0.4, BoNT F protease 0.9, Autofluor counter 22405*, BoNT-A LC inh2 inconclusive, MazEF act 0.7 and Anthrax LF inh2 -0.5.
For OCC1(CO)COC(c2ccccc2)=N1 the results were PfHsp40 rescue -0.2, BoNT F protease 2.0, Autofluor counter 3224, BoNT-A LC inh2 0.6, MazEF act 7.1 and Anthrax LF inh2 -2.9.
`COc1ccc(CCN2C(=O)C=CC2=O)cc1OC` gave PfHsp40 rescue 137.9*, BoNT F protease 7.6, Autofluor counter 3302, BoNT-A LC inh2 0.4, MazEF act 4.6 and Anthrax LF inh2 -1.2.
Screening O=C1CN(c2ccccc2Cl)C(=O)CN1c1ccccc1Cl returned PfHsp40 rescue -0.5, BoNT F protease -3.6, Autofluor counter 23954*, BoNT-A LC inh2 -1.3, MazEF act 4.5 and Anthrax LF inh2 -2.2.
For COc1ccc(OCC(=O)NNC(=S)NC(=O)C2CC2)cc1 the results were PfHsp40 rescue -1.3, BoNT F protease -5.1, Autofluor counter inconclusive, BoNT-A LC inh2 2.6, MazEF act 2.5 and Anthrax LF inh2 4.7.
Screening COc1ccccc1N1CCN(c2cc(=O)n(-c3ccccc3Cl)c(=O)[nH]2)CC1 returned PfHsp40 rescue -1.2, BoNT F protease -7.4, Autofluor counter 21673*, BoNT-A LC inh2 -5.1, MazEF act -3.7 and Anthrax LF inh2 -4.3.
COC(=O)CSc1nnc(-c2ccc(S(=O)(=O)NCc3cccs3)cc2)o1 was read as PfHsp40 rescue 0.7, BoNT F protease 4.4, Autofluor counter 21213*, BoNT-A LC inh2 2.3, MazEF act 4.4 and Anthrax LF inh2 -0.3.
Screening O=C(CCCCC(=O)NCc1cccs1)NCc1cccs1 returned PfHsp40 rescue 0.0, BoNT F protease -6.0, Autofluor counter 8657, BoNT-A LC inh2 -1.1, MazEF act 4.3 and Anthrax LF inh2 3.2.
Screening COc1ccc(-c2noc(=O)n2CC(=O)N2CCC(Cc3ccccc3)CC2)cc1 returned PfHsp40 rescue 1.6, BoNT F protease 7.0, Autofluor counter 3870, BoNT-A LC inh2 -0.5, MazEF act -0.2 and Anthrax LF inh2 0.2.
For O=C(Cn1c(=O)n(-c2ccccc2)c(=O)c2sccc21)N1CCCC1 the results were PfHsp40 rescue -1.2, BoNT F protease -4.1, Autofluor counter 23839*, BoNT-A LC inh2 -0.6, MazEF act -1.5 and Anthrax LF inh2 0.0.
`Cc1cc(/C=C(\C#N)c2nc3ccccc3[nH]2)c(C)n1C` gave PfHsp40 rescue 0.9, BoNT F protease -11.6, Autofluor counter 2731, BoNT-A LC inh2 -1.1, MazEF act 14.0 and Anthrax LF inh2 -5.4.
Screening C[C@@]12C(=O)N(CC3CC3)CC(=O)N1[C@H](/C=C/c1ccccc1)[C@@H]1C(=O)N(c3ccccc3)C(=O)[C@@H]12 returned PfHsp40 rescue -0.3, BoNT F protease -0.9, Autofluor counter 4074, BoNT-A LC inh2 0.2, MazEF act 3.1 and Anthrax LF inh2 2.3.
O=C1c2ccccc2C2=Nc3ccccc3SC(c3cccc(F)c3)C12 (stereo unspecified) was read as PfHsp40 rescue 281.4*, BoNT F protease -17.6, Autofluor counter 8720, BoNT-A LC inh2 -0.4, MazEF act 11.6 and Anthrax LF inh2 -5.7.
Screening COc1ccc(S(=O)(=O)NCc2ccccn2)cc1NC(=O)c1ccccc1C returned PfHsp40 rescue 0.8, BoNT F protease 3.0, Autofluor counter inconclusive, BoNT-A LC inh2 3.3, MazEF act -3.5 and Anthrax LF inh2 -0.5.
`CC(=O)Nc1ccc(C(=O)Cn2nnc3ccccc3c2=O)cc1` gave PfHsp40 rescue 0.3, BoNT F protease 2.4, Autofluor counter 18940*, BoNT-A LC inh2 3.4, MazEF act 0.3 and Anthrax LF inh2 -2.2.
`CCn1nc(CCC(=O)O)c2ccccc2c1=O` gave PfHsp40 rescue -2.0, BoNT F protease 3.1, Autofluor counter 22340*, BoNT-A LC inh2 2.7, MazEF act 3.5 and Anthrax LF inh2 -1.3.
Cc1cc(C)c(C#N)c(SCC(=O)c2ccccc2)n1 was read as PfHsp40 rescue 0.8, BoNT F protease -4.1, Autofluor counter 2212, BoNT-A LC inh2 -0.1, MazEF act -7.9 and Anthrax LF inh2 0.2.
Screening COc1ccc(CC2C(=O)OC(C)(C)OC2=O)cc1 returned PfHsp40 rescue 0.0, BoNT F protease 0.5, Autofluor counter 4044, BoNT-A LC inh2 0.9, MazEF act 3.7 and Anthrax LF inh2 -4.3.
`CCC(=O)N(CCC(c1ccco1)c1ccccc1OC)Cc1cccs1` (stereo unspecified) gave PfHsp40 rescue 0.2, BoNT F protease -0.4, Autofluor counter 23755*, BoNT-A LC inh2 0.5, MazEF act 4.8 and Anthrax LF inh2 -1.2.
O=C(CN1C(=O)CCS(=O)(=O)c2ccccc21)Nc1ccccc1F was read as PfHsp40 rescue 1.2, BoNT F protease 17.9, Autofluor counter 6090, BoNT-A LC inh2 0.5, MazEF act 6.8 and Anthrax LF inh2 1.1.
Screening CCc1c(C)nc2c(C#N)c[nH]n2c1=O returned PfHsp40 rescue -1.1, BoNT F protease 7.0, Autofluor counter 8422, BoNT-A LC inh2 2.8, MazEF act 9.2 and Anthrax LF inh2 3.4.
